Compounds with a hit are over-represented: about 19% of the library has one in this group of screens.
DT40 TDP1 CPT – growth inhibition of DT40 Tdp1-/-;hTDP1 cells with camptothecin (screen for TDP1 inhibitors); chicken DT40 Tdp1-/-;hTDP1 cells + 20 nM CPT, ATP luminescence, 48 h; Potency, µM (highest dose often 46.2 µM), most hits filed as inhibitors; 420,000 compounds, 12% hits; note: nearly all actives have a fitted effect of over 55% in size
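Cell growth measured by CellTiter-Glo luminescence after a minimum 48 h, 37 C compound exposure with 20 nM CPT in Tdp1-knockout DT40 cells stably expressing hTDP1, seeded 400/well; qHTS titration format.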
DT40 TDP1 no CPT – qHTS for Inhibitors of human tyrosyl-DNA phosphodiesterase 1 (TDP1): qHTS in cells in absence of CPT; DT40 Tdp1-/- hTDP1 cells, no CPT, ATP luminescence, 48 h; Potency, µM (doses to about 46.2 µM), most hits filed as inhibitors; 420,000 compounds, 15% hits; AID 686978, 2013; note: nearly all actives have a fitted effect of over 55% in size
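No-CPT arm: Tdp1-/-;hTDP1 DT40 cells (400/well) plus compounds, incubated ≥48 hr at 37 °C. Readout CellTiter-Glo luminescence.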
IL-1B inflam inh – blocks inflammasome-driven IL-1 beta release; THP-1 LPS/ATP IL-1B secretion, AlphaLISA, 16 h; active compounds read low; activity change, % at 57.5 µM; 360,000 compounds, 4.7% hits; AID 743279; in the data active = activity change below about -50%; inconclusive = mostly about -30% to -49%
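THP-1 cells pretreated 1 hr with compounds (up to 57.5 uM final), then stimulated with LPS (250 ng/mL final) plus ATP (1.25 mM final); secreted IL-1B measured by AlphaLISA after 16 hr, decreased signal indicating inhibition.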
S-ASM inh – blocks human secretory acid sphingomyelinase. P17405. placental ASM, HMU-PC fluorogenic substrate, 60 min. Potency, µM (highest dose often 57.5 µM), usual class: inhibitors. 340,000 compounds, 0.006% hits
Target sequence (P17405 47-631 limits assumed): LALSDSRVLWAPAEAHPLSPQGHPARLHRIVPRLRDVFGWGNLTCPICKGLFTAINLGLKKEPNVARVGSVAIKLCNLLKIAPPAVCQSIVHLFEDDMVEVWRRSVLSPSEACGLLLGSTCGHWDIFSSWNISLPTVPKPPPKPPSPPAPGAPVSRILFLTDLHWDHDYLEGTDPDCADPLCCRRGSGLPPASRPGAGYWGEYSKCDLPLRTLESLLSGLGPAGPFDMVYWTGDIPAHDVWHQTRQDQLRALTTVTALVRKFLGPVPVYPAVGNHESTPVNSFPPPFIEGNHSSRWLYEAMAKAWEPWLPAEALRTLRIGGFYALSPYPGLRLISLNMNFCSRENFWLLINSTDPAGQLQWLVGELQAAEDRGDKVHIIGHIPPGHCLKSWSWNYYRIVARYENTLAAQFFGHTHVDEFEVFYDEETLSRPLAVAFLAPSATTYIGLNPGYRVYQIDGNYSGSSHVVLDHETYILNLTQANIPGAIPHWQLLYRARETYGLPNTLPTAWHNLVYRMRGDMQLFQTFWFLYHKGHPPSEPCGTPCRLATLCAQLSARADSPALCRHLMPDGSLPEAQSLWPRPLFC
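Fluorescence read-out (Ex 386 nm, Em 447 nm) after stopping the reaction at pH 10. Enzyme: ASM from human placenta; substrate HMU-PC0, 9 uM final; 60 min, 37 °C. Compound preincubation 10 min, ambient temperature.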
TGFb SMAD3 inh – TGF-b pathway inhibition; HepG2 CAGA-GFP TGF-b/SMAD3 reporter, GFP fluorescence, 18 h; TGF-beta stimulated, 500 pg/mL final; 410,000 compounds, 1.2% hits; Potency, µM (series often up to 46.1 µM), most hits filed as inhibitors; AID 588855; note: nearly all actives have a fitted effect of over 65% in size
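HEPG2 CAGA-GFP cells (1000/well, DMEM with 1% FBS) were pre-incubated 2 h at 37 degrees C, given compound by pin tool, then stimulated with TGF-beta at 500 pg/mL final for 18 h before per-cell GFP fluorescence imaging.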
HepG2 viability – counter-screen for TGF-b inhibitors: cytotoxicity in HepG2 cells; HepG2 CAGA-GFP viability, ATP luminescence, 18 h; Potency, µM (series often up to 46.1 µM), usual class: cytotoxic; 410,000 compounds, 0.76% hits; AID 588856
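HepG2 CAGA-GFP cells (1000/well, DMEM with 1% FBS) received compound, then TGF-beta at 500 pg/mL final, and were incubated 18 hours at 37 degrees C. Viability was read by CellTiter-Glo luminescence. Media-only wells were set as complete cell-killing and DMSO as no toxicity.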
Numbers stand for hits; . = inactive; ? = inconclusive; / = not tested or not shown. Unless noted, calls come from the whole dose curve; as a rule, active = well fitted curve in the direction sought with a large enough effect; inconclusive = small, poorly fitted or top-dose-only effect, or another doubt; inactive = no such curve, though single readings can be large; an effect the other way counts as inactive or inconclusive.

SMILES	DT40 TDP1 CPT	DT40 TDP1 no CPT	IL-1B inflam inh	S-ASM inh	TGFb SMAD3 inh	HepG2 viability
COc1cc(-c2nnc(NC(=O)CCS(=O)(=O)c3ccccc3)o2)cc(OC)c1OC	16.4µM	14.6µM	-54.7	.	11.2µM	.
FC(F)(F)c1ccccc1-c1ccc2ncnc(NCc3cccnc3)c2c1	2.06µM	7.31µM	/	/	/	/
CC1(C)CC(Cc2ccc(Cl)nc2)N(C(=O)OC(C)(C)C)C1 (stereo not given)	?	?	.	/	.	.
Cc1ccc(S(=O)(=O)N(C)C)cc1NC(=S)N(C)C1CCN(C)CC1	.	.	.	.	.	.
CC(C)C[C@H]1CNC(=O)C(=O)N1CC1CCN(CCc2ccc(-c3ccccc3)cc2)CC1	.	.	-67.1	.	.	.
CCc1ccc(Sc2cc(C(=O)NCCCN3CCC(C)CC3)c3ccccc3n2)cc1	16µM	16µM	/	/	?	.
CCc1cc(C(=O)N2CCCC(C(=O)c3ccc(OC)c(F)c3)C2)n(C)n1 (stereo not given)	?	?	.	.	.	.
CNC(=O)NC(=O)C(OC(=O)CCNS(=O)(=O)c1ccccc1)c1ccccc1 (stereo not given)	.	.	.	.	.	.
CCC(C)N(C(=O)CSc1nc(C)nc2ccccc12)C1CCS(=O)(=O)C1 (stereo not given)	.	?	-58.8	.	.	.
CC(=Nc1ccccc1C(F)(F)F)c1ccncc1	.	.	.	.	.	.
CCOC(=O)C1CCN(C(=O)Cn2c(=O)oc3cc(S(=O)(=O)N4CCCC4)ccc32)CC1	.	.	.	.	.	.
C/C(=N\Nc1nc(-c2cc(C)ccc2C)cs1)c1cc2ccccc2oc1=O	.	.	.	.	?	.
COc1ccc(-c2cn[nH]c2-c2ccc(OCc3ccc([N+](=O)[O-])cc3)cc2O)cc1	?	16µM	-56	.	?	.
Nc1[nH]c(C(=O)c2ccccc2)c(-c2ccc(F)cc2)c1C(=O)NCCc1c[nH]c2ccccc12	?	23.1µM	?	/	/	/
CCOC(=O)[C@]12CCC=C1N(Cc1cccc3ccccc13)C(=O)[C@H](CC(=O)NCCCN1CCCC1=O)C2	?	?	.	/	/	/
COc1ccc(Cn2c(C(=O)O)c(CNCc3ccc(C)o3)c3ccc(C)cc32)cc1	?	?	/	/	.	.
O=C(NCCc1ccccc1)c1ccc2c(c1)N(Cc1ccc(F)cc1)C(=O)CS2	?	16.4µM	/	/	.	.
Cc1cc(C(F)(F)F)c(C#N)c(SCC(=O)Nc2nc3cc(Br)ccc3s2)n1	.	.	-145.9	.	.	.
O=C(OCc1ccccc1)c1cccnc1	?	9.4µM	/	/	/	/
CCN(CC(=O)Nc1ccc(NC(C)=O)cc1)C(=O)c1cn(-c2ccccc2)nc1-c1cccs1	.	?	.	.	.	.
CC(=O)c1ccc(OCCCOc2cccc3cccnc23)cc1	?	?	-70	.	.	.
CN(CCO)C(=O)c1cn(C2CCCN(Cc3cc4ccccc4s3)C2)nn1 (stereo not given)	.	.	/	/	/	/
CCN(CC)c1ccc(/C=C2\CCC(/C=C(/C#N)C(=O)Nc3ccccc3F)=C2N2CCOCC2)cc1	2.1µM	2.3µM	.	.	.	.
CN(Cc1ccccc1)C(=O)COC(=O)CNS(=O)(=O)c1ccc2ccccc2c1	.	.	.	.	.	.
CCOC(=O)/C(C#N)=C1/C=CN(C)C(C)=N1	.	.	.	.	.	.
CC(Oc1ccc(Cl)cc1)C(=O)Nc1ccccc1N1CCOCC1 (stereo not given)	?	21µM	.	.	.	.
